GPR7 antagonist – blocks human GPR7 receptor signaling | AID 1861 | inhibition, % at 4.4 µM | P48145 | GPR7-expressing cells, fluorescence antagonist assay | actives 1.1% (n = 290,000); in the data active = inhibition above about 16%, passing the limit was not always enough;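 note: cells stimulated with the agonist NPW; 0% = agonist with vehicle and 100% = vehicle without agonist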
Target sequence (P48145 whole entry, looked up): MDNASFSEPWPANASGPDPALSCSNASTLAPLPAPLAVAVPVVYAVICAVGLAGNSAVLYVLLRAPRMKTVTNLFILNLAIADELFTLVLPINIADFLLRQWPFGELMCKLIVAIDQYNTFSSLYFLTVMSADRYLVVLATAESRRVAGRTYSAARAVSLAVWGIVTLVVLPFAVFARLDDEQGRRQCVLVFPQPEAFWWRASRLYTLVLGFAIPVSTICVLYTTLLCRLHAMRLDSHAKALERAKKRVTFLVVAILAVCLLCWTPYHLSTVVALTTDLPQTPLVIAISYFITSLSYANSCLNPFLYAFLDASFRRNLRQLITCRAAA
Ba/F3 V617F tox – reduce viability of Ba/F3 cells dependent on JAK2V617F | Ba/F3 EpoR-JAK2V617F viability, ATP luminescence | inhibition, % at 5.6 µM | actives 1.1% (n = 220,000) | AID 1446;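 active = inhibition above the campaign mean plus 3 SD over all tested compounds, cut at about 24% in these data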;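 note: cytokine-independent growth of Ba/F3 cells driven by EpoR plus mutant JAK2; 0% = DMSO-treated cells and 100% = JAK inhibitor I control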
IEC-6 tox – kills IEC-6 intestinal cells in KLF5 counter-screen | actives 0.78% (n = 290,000) | inhibition, % at 5 µM | IEC-6 cytotoxicity, luminescence viability;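 note: 0% = plate median of test compound wells and 100% = cytotoxic reference compound wells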
DNA FID counter – counter-screen for HCV NS3 helicase inhibitors: DNA intercalator displacement | DNA fluorescent intercalator displacement, fluorescence | inhibition, % at 7.9 µM | actives 0.17% (n = 290,000); in the data active = inhibition above about 37%;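 note: 0% = vehicle and 100% = reference compound; higher means more ethidium bromide displaced from hairpin DNA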
KLF5 inh – suppresses KLF5 promoter-driven expression; DLD-1 KLF5 promoter-luciferase reporter, luminescence; inhibition, % at 5 µM; actives 0.23% (n = 290,000);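 active = inhibition above a per-plate limit of that plate's mean compound inhibition plus 3 SD, cut at about 60% in these data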;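 note: 0% = DMSO wells and 100% = LY294002 at 200 µM; higher means less KLF5 promoter-driven luciferase light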
BaF3 tox – reduces parental Ba/F3 cell viability, JAK2V617F counter-screen; CellTiter-Glo ATP luminescence; inhibition, % at 5.6 µM; actives 1.1% (n = 220,000); AID 1486;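 active = inhibition above a per-campaign cutoff, the mean inhibition of all tested compounds plus 3 SD, cut at about 27% in these data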;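 note: 0% = DMSO wells and 100% = JAK Inhibitor I control wells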
GPR7 antag conf – confirmation of human GPR7 antagonists; shares compounds with GPR7 antagonist; GPR7-expressing cells, calcium fluorescence antagonist mode; inhibition, % at 4.4 µM; actives 52% (n = 2,400); in the data active = inhibition above about 24%;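 note: stimulated with the GPR7 agonist NPW; 0% = agonist plus vehicle and 100% = vehicle alone without agonist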
MCHR1 antagonist – counter-screen for GPR7 antagonists: antagonists of human MCHR1. shares compounds with GPR7 antagonist. MCHR1-expressing cells, fluorescence antagonist assay. inhibition, % at 4.4 µM. actives 62% (n = 2,400). AID 2148;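 note: 0% = vehicle with agonist and 100% = vehicle without agonist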
* marks the source's active call; other numbers are inactive results; / = not tested or not shown. An excerpt weighted towards active compounds, which were near 2.6% of everything screened. Cut-off read from the data, not from the text of the source, unless noted: active = inhibition above about 22%; inactive = the rest.

SMILES	GPR7 antagonist	Ba/F3 V617F tox	IEC-6 tox	DNA FID counter	KLF5 inh	BaF3 tox	GPR7 antag conf	MCHR1 antagonist
N#Cc1cccc(NC(=O)COc2ccc(-n3ccnc3)cc2)c1	24*	-1	3	0	-14	3	4	44*
CC(=O)NS(=O)(=O)c1ccc(N=NN2CCOCC2)cc1	5	-4	-2	4	-29	5	/	/
CC1CN(c2ccc([N+](=O)[O-])c(NCCOc3ccccc3)c2)CC(C)N1 (configuration not stated)	21	/	5	26	-35	/	/	/
CC(C)n1cnc2c(=S)nc[nH]c21	-5	0	1	-3	-8	-3	/	/
COc1cc(CCC(=O)OCC(=O)Nc2ccc(F)c(F)c2)cc(OC)c1OC	2	/	-4	-5	3	/	/	/
O=C(COC(=O)CNS(=O)(=O)c1ccc2ccccc2c1)Nc1ccccc1Sc1ccccc1	23*	-4	1	-14	4	1	32*	34*
CN(C)CCN(C(=O)CCS(=O)(=O)c1ccccc1)c1nc2c(F)cccc2s1	6	/	3	0	-18	/	/	/
CCOc1ccc2c(c1)-c1c(ssc1=S)C(C)(C)N2C	-7	1	1	0	-16	5	/	/
Nn1c(SCC(=O)Nc2ccc3c(c2)OCCO3)nnc1-c1ccncc1	-5	/	1	-3	2	/	/	/
CCCC(=O)Nc1nnc(SCC(=O)NCc2ccco2)s1	-7	0	-3	1	-16	3	/	/
COCCCNC(=O)N1c2ccccc2Sc2ccccc21	-12	/	2	-27	-24	/	/	/
Cc1ccccc1NC1=C/C(=N\S(=O)(=O)c2ccc(C(=O)O)cc2)c2ccccc2C1=O	-14	/	16	-12	-17	/	/	/
CSc1ncnc2c1cnn2-c1ccc(C)cc1C	-16	3	2	-9	3	5	/	/
O=C(O)C1CC=CCC1C(=O)NCCCN1CCCC1=O (configuration not stated)	-16	/	1	0	-18	/	/	/
O=C(Nc1ccc(F)cc1F)N1CCCN(c2ccc(C(F)(F)F)cn2)CC1	5	4	2	-16	5	2	/	/
COc1ccc(CCn2c(C)cc(C(=O)CSc3nnnn3-c3ccccc3)c2C)cc1OC	-4	-3	-2	-2	-40	4	/	/
Cc1nc(C)c(-c2ccc(SCC(=O)Nc3ccc(C)c(Cl)c3)nn2)s1	3	/	3	-11	-16	/	/	/
CCCCC#Cc1ccccc1CC(=O)Nc1ccccc1	-4	-3	-4	-21	-22	5	/	/
COc1ccc(Br)c(C(=O)NC2CCCC2)c1	22*	-3	-1	-13	-8	1	-9	2
CCc1ccc(CN(C)C(=O)c2cc(COc3cccc4cnccc34)on2)cc1	38*	/	9	-39	-16	/	23	46*
N=c1oc2ccc(Cl)cc2cc1C(=O)Nc1ccc(F)cc1	-2	/	-2	-1	-115	/	/	/
C[C@H]1CC[C@H]2C(=O)N3[C@H](c4ccccc4Br)[C@@H](C)CC[C@H]3C(=O)N2[C@@H]1c1ccccc1Br	29*	-2	3	-30	-5	5	57*	59*
CC(C)c1cc(N2CCN(C(=O)c3ccco3)CC2)n2c(nc3ccccc32)c1C#N	25*	-1	0	-16	-7	3	-9	3
O=C1CCCN1CCC(=O)N1CCCC(Nc2ccc(F)c(F)c2)C1 (configuration not stated)	-4	/	1	-6	-54	/	/	/
CCCCOc1ccc(C)cc1CN(CCO)CCO	-2	1	2	0	-30	4	/	/
SMILES	GPR7 antagonist	Ba/F3 V617F tox	IEC-6 tox	DNA FID counter	KLF5 inh	BaF3 tox	GPR7 antag conf	MCHR1 antagonist
O=C1CCCN1c1ncc(S(=O)(=O)c2ccc([N+](=O)[O-])cc2)s1	1	4	-2	0	12	5	/	/
CC[C@@H](C(=O)[C@@H](C)[C@@H](O)[C@H](C)CCc1ccc(C)c(O)c1C(=O)O)[C@H]1O[C@](CC)([C@H]2CC[C@](O)(CC)[C@H](C)O2)C[C@@H]1C	48*	/	91*	-18	32	/	48*	38*
Cc1ccc(N2CCN(C(=O)c3cccc([N+](=O)[O-])c3)CC2)cc1Cl	-6	0	1	-3	-3	0	/	/
CCOC(=O)c1[nH]c2ccc(OC)cc2c1NS(=O)(=O)c1ccc(OC)cc1OC	22*	-1	-1	-4	-17	1	32*	21
COc1cccc(C2c3[nH]c4ccccc4c3CCN2C(=O)c2ccccc2F)c1OC (configuration not stated)	37*	/	-1	-31	-16	/	27*	35*
Cc1ccc(C(=O)N/N=C/c2ccoc2)cc1C	26*	/	1	-24	-37	/	4	6
CCOC(=O)C1(Cc2cccc(OC)c2)CCCN(S(=O)(=O)CC)C1 (configuration not stated)	27*	/	4	-27	0	/	-1	0
CCc1nnc(NC(=O)CCC(=O)N2CCCC2)s1	4	-2	4	-1	-20	0	/	/
C=CCOc1c(CNC2CCCC2)cc(Cl)cc1OC	26*	2	4	8	-8	7	15	9
CCC(=O)N1CCN(c2ccccc2NC(=O)Cc2ccccc2)CC1	22*	-3	4	-18	-4	1	15	22*
COc1ccc(C2c3[nH]c4ccccc4c3CCN2C(=O)c2ccccc2C(C)=O)c(F)c1 (configuration not stated)	9	/	-4	-37	-22	/	/	/
Cc1ccc([N+](=O)[O-])cc1NC(=O)CN(C(=O)c1ccccc1Cl)C1CCCCC1	36*	0	-2	-16	-7	6	39*	41*
O=C(O)CCn1c(=O)[nH]c(=O)n(CCC(=O)O)c1=O	24*	-1	0	4	0	-1	-2	-7
COc1ccccc1/C=C/C(=O)NNC(=O)c1cccs1	30*	-1	0	-6	-54	1	-3	4
c1ccc2c(c1)sc1nnnn12	14	0	1	3	-19	3	/	/
Nc1nc2ccccc2n1CCN1CCCC1	33*	1	1	1	-15	7	-8	2
Cc1ccc(Cl)cc1N1CCN(CC(=O)Nc2ccc(CN3CCCCC3)cc2)CC1	24*	2	-2	33	-33	7	28*	56*
O=C(NC1CCCCCCC1)C1c2ccccc2C(=O)N1Cc1cccs1 (configuration not stated)	27*	-3	2	-19	0	7	32*	13
Cn1c(=O)c(=O)n(C)c2cc(S(=O)(=O)N3CCN(Cc4ccccc4)CC3)ccc21	-7	-3	-6	0	-4	-1	/	/
COc1ccc(CCNCC(O)Cn2c3ccccc3c3ccccc32)cc1OC (configuration not stated)	43*	2	6	26	-22	11	56*	74*

High-throughput results as filed in PubChem BioAssay.
